Measured values from PubChem BioAssay AID493085 (Broad Institute, 2011).
The whole screen tested about 2,400 compounds, of which about 360 (15%) were called active. Another 5% or so got no clear call; they are omitted.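 Rule for the calls: active = falling-signal curve with half-maximal concentration at or below ten times the top tested dose; inconclusive = flat fit at 30 to 70% inhibition, or poor fit; inactive = signal rise, flat within 30%, or potency beyond limit.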 These entries were drawn from the full list. Entries with a potency or affinity are not part of this list.

test: dox-induced RFP signal loss in R4-3T3 cells – cell-based, NIH3T3 R4, HSE-GFP and Tet-On RFP, cherry-pick, set 3, dose response (AID 493085); settings: NIH3T3 R4 HSE-GFP/Tet-RFP reporter, fluorescence, 48 h; series mostly up to 19.5 µM;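 note: cells heat shocked 2 h at 42 °C with doxycycline to induce reporters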

outcome, inactive:
COc1cc2cc(CN(C(=O)NC3CCCCC3)C3CCCC3)c(=O)[nH]c2cc1OC, COc1ccc(/C=N/NC(=O)CN(C)S(=O)(=O)c2ccc(NC(C)=O)cc2)cc1, CCOC(=O)c1c(C)n(C)c2ccc(OC)c(NC(=O)CN3CCSCC3)c12, COc1ccc(C(=O)C2CCCN(Cc3ccc(NC(C)=O)cc3)C2)cc1OC (stereo not drawn), Nc1nc(Cl)nc2c1ncn2C1CC(O)C(CO)O1 (stereo not drawn), Cc1oc(-c2cc3c(cc2Cl)OCO3)nc1CN1CCCC1c1ccc(F)cc1 (stereo not drawn), Cc1c(Cl)cccc1NC(=O)CS(=O)(=O)c1ccccc1, CC(C)n1cc(/C=N/Nc2ccc(C(=O)O)cc2)c2ccccc21, CCOC(=O)N1CCN(C(=O)C2CCN(Cc3ccc(OC)cc3OC)CC2)CC1, COc1cccc(-c2cccc(NC(=O)C3CCN(Cc4ccon4)CC3)c2)c1, Cc1ccnc(NS(=O)(=O)c2ccc(NC(=O)COc3ccccc3)cc2)n1, Cc1nc(C(=O)NNC(=O)c2cccc(Cl)c2)c(C(F)(F)F)o1, O=C(Cc1ccccc1)Nc1nc2ccccc2s1, O=C(COc1ccccc1C(=O)O)Nc1ccc(SC(F)F)cc1, N/C(CC(=O)Nc1ccc(F)cc1)=N\O, Cc1ccccc1C(=O)Nc1nnc(CC(=O)N/N=C/c2ccco2)s1, Cc1cc(C)nc(NC(=O)COc2cc(Cl)cc(Cl)c2)n1, COc1cccc(CC(=O)N[C@@H](CCSC)c2nc3ccccc3[nH]2)c1, CCOc1ccc(N=C(NN)c2ccc3ccccc3n2)cc1, Cc1ccc(S(=O)(=O)c2ccc(Oc3ccccc3)cc2)cc1, O=[N+]([O-])c1ccccc1Nc1cccnc1, O=C(NCc1ccccc1)C1CCCN(S(=O)(=O)c2cccc3nsnc23)C1 (stereo not drawn), Nc1nc(NCc2ccco2)nc(NC2CCCCC2)c1[N+](=O)[O-], Cc1nc2sc3c(NCc4ccco4)ncnc3c2c2c1COC(C)(C)C2, CC(C)CCc1c(O)nc(SCC(=O)N2CCCCCC2)[nH]c1=O, O=C(O)COc1ccc(/C=N/NC(=O)c2ccccc2Br)cc1, CCCc1cc(=O)oc2cc(C)cc(OCC(=O)NCCCn3ccnc3)c12, O=C(CC(Nc1ccccc1Cl)C(=O)OCC(=O)c1cccs1)c1ccccc1 (stereo not drawn), COc1ccc2oc(=O)c(N3C(=O)c4ccccc4C3=O)cc2c1, COc1cc(C2NC(=O)NC(C)=C2C(=O)OCC2CCCO2)ccc1O (stereo not drawn), CC1(C)CC(NCc2ccc3c(c2)OCO3)CCO1 (stereo not drawn), CCC1CCCCN1C(=O)c1cc2c(=O)n3cccc(C)c3nc2s1 (stereo not drawn), CN(C)c1ccc(C2Nc3ccccc3C(=O)N2CCCN2CCOCC2)cc1 (stereo not drawn), NC(=O)C1CCN(CC(=O)Nc2nc(-c3ccccc3)cs2)CC1, O=C(c1c(F)cccc1F)N1CCN(c2ccccc2F)CC1, Cc1cc(C(=O)NC2CCCN(Cc3ccc(Cl)cc3)C2)n(C)n1 (stereo not drawn), O=Cc1ccc(OC(=O)Cc2ccc(F)cc2)cc1, CC(=NCCc1ccccc1)C1=C(O)CSC1=O, CC(=O)Nc1ccc(NC(=O)CSc2cn(CC(=O)N3CCOCC3)c3ccccc23)cc1, COc1ccc(CNC(=O)C(=O)c2cn(CC(=O)N3CCOCC3)c3ccccc23)cc1, Cc1ccc(N2C(=O)c3ccccc3C2Nc2ccccc2F)nc1 (stereo not drawn), N#Cc1c(NC(=O)CSc2ncccn2)oc(-c2ccccc2)c1-c1ccccc1, Cc1ccc([N+](=O)[O-])cc1NC(=O)CSc1n[nH]c(-c2cccnc2)n1, CC(C)(C)OC(=O)C1C(=O)CC(C)(O)C(C(=O)OC(C)(C)C)C1c1cccnc1 (stereo not drawn), CCC(=O)N1CCc2cc(S(=O)(=O)NCCC(=O)Nc3ccccc3C)ccc21, Cc1onc(-c2ccccc2)c1C(=O)Nc1sc2c(c1C(N)=O)CCC2, C/C(CC(=O)Nc1ccc(N(C)C)cc1)=N\NC(=O)Cc1csc(N)n1, OC(COc1c(F)cc(Br)cc1F)CN1CCN(c2ccc(F)cc2)CC1 (stereo not drawn), COc1cccc(NC(=S)N(CCC(C)C)C2CCN(C(C)=O)CC2)c1, O=C1CCC(=O)N1CNc1ccccn1, CCn1c(=O)c(C(=O)Nc2ccccc2F)c(O)c2ccccc21, Cn1c(C(=O)NN)cc2cc(OCc3ccccc3)ccc21, COc1ccc2nc(NC(=O)CN3CCOCC3)sc2c1, COc1ccc(N2CC(C(=O)Nc3nnc(C4CCCCC4)s3)CC2=O)cc1 (stereo not drawn), O=C(c1ccc(F)cc1)N1CCCC(N2CCN(Cc3ccc4c(c3)OCO4)CC2)C1 (stereo not drawn), COc1nc(-c2ccccc2)c2cc(Br)ccc2n1, COc1ccc(OC(C)C(=O)N2CCC(C)CC2)cc1 (stereo not drawn), CCOC(=O)c1ccc(NC(=S)Nc2ccccc2N)cc1, CCOC(=O)c1ccc(NC(=O)Oc2ccccc2)cc1, COc1ccc(-n2c(-c3ccc(F)cc3)cnc2SCC(=O)NCc2ccco2)cc1, Cc1cc2cc(CCNC(=O)C(=O)c3c[nH]c4ccccc34)c(=O)[nH]c2cc1C, CC(c1ccccc1)N1CCN(C(=O)CCl)CC1 (stereo not drawn), O=C(Nc1ccc(Cl)cn1)c1ccc2c(Cl)c3c(nc2c1)CCC3, CC(=O)COc1ccccc1OC(=O)c1ccco1, O=C(CSc1ccccc1)Nc1cccc(NC(=O)c2ccco2)c1, N/C(=N\c1nc2ccccc2o1)NC(=O)c1ccc(Cl)cc1, Cc1nnc(N2C(=O)c3cccc4cccc(c34)C2=O)s1, COc1cccc(NC(=O)N2CCCC2C(=O)NC(C)C)c1 (stereo not drawn), CCOC(=O)c1cnn(-c2ccccc2)c1-n1cccc1, COc1nn(-c2ccccc2)c(=O)c(Cl)c1Cl, O=C(C1CCC(CNS(=O)(=O)c2cccc3cccnc23)CC1)N1CCCC1 (stereo not drawn), COc1c([N+](=O)[O-])c(=O)oc2ccccc12, CCC(=O)Nc1c(-c2ccc(Cl)cc2)c(=O)c2ccccc2n1C
